This is a sample that favours compounds with a hit; in the whole collection about 1.5% have one here.
DUSP3 inh: VHR1 phosphatase inhibitors, primary screen, biochemical, absorbance, uHTS | 0.52% of 290,000 active | AID 1654, 2009 | recombinant VHR phosphatase, pNPP absorbance | inhibition, % at 13.3 µM | Dual specificity protein phosphatase 3 (Homo sapiens), P51452; in the data active means inhibition above about 50%
TcdB inh: TcdB glycohydrolase inhibitors, primary screen, biochemical, single point, plate reader; Toxin B (Clostridioides difficile), P18177; TcdB glycohydrolase enzymatic assay; inhibition, % at 9.99 µM; 0.24% of 350,000 active; AID 652162, 2013; in the data active means inhibition above about 10%
Target sequence (P18177 whole entry, looked up): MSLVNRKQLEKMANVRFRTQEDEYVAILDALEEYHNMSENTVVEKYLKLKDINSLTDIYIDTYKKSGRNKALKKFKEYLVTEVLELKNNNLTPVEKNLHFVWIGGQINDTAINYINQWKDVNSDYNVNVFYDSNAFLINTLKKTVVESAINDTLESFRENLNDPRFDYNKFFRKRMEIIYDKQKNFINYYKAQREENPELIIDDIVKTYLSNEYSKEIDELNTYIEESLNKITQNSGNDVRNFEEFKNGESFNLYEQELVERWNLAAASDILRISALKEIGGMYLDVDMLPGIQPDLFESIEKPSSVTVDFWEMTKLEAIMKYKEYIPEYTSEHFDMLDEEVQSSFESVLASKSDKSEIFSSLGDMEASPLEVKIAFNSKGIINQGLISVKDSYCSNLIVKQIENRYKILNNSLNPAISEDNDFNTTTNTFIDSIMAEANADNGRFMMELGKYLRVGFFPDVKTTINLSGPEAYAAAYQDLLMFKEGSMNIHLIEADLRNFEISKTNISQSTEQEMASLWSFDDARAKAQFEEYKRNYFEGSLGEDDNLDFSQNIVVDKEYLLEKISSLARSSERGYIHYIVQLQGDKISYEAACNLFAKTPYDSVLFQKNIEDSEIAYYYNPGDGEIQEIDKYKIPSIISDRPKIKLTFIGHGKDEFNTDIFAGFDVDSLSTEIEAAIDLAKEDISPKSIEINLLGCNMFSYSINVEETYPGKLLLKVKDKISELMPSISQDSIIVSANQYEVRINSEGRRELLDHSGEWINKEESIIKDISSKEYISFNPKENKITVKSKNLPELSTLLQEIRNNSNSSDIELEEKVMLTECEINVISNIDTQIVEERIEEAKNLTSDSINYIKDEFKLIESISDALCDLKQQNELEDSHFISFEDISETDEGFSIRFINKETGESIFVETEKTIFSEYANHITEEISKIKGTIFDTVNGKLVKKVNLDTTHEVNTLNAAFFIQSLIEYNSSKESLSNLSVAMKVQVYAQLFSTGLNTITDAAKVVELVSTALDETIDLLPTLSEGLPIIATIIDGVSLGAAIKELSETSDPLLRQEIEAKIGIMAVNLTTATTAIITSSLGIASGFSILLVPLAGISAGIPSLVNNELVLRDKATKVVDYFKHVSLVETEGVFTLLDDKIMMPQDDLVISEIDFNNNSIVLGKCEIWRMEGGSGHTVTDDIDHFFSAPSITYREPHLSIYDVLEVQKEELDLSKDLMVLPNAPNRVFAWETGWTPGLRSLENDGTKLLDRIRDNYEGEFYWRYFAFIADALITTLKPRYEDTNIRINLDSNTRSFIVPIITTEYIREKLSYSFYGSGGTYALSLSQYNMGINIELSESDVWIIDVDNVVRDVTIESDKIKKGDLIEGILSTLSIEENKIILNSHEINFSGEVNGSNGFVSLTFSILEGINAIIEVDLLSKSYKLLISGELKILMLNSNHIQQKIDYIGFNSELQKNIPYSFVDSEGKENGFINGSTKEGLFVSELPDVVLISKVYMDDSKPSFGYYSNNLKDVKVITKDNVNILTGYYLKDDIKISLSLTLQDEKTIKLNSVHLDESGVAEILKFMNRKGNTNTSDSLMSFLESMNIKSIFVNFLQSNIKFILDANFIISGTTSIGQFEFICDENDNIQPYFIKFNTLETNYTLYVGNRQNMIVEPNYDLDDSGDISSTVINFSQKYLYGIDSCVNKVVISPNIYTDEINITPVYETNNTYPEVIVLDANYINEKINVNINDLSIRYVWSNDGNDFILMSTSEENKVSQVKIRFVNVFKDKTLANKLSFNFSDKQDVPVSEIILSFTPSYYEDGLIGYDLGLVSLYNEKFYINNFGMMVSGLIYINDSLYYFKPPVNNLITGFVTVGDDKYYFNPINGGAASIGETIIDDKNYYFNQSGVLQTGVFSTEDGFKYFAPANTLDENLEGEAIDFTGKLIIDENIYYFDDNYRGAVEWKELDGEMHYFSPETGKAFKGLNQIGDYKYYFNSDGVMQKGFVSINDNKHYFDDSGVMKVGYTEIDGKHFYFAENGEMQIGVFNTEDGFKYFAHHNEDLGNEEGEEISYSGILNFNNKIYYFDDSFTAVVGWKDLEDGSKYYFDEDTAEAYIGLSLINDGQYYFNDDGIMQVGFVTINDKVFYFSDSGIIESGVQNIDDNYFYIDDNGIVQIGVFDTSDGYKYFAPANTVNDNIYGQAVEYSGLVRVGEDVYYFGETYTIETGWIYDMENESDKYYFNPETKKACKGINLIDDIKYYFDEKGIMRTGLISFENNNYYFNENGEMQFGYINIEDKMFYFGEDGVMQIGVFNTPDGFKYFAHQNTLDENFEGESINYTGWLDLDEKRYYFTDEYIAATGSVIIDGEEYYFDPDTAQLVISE
SSB-PriA inh: inhibitors of Klebsiella pneumoniae PriA binding to SSB C-terminal tail, primary screen, biochemical, AlphaScreen. PriA–SSB C-terminal tail interaction (Klebsiella pneumoniae). AlphaScreen SSBct-PriA binding, biotinylated peptide. inhibition, % at 33 µM. 0.6% of 430,000 active. AID 1272365, 2023; in the data active means inhibition mostly above about 37%, no sharp cut-off; inactive means mostly below about 20%;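 further: plate controls were negative control peptide for no effect and reference peptide for full effect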
BH1578 lux ind: inducers of Vibrio cholerae quorum light production without autoinducers, primary screen, BH1578 luxS cqsA deficient, single point; 0.16% of 350,000 active; AID 588436, 2011; activation, % at 18.7 µM; V. cholerae BH1578 lux reporter, luminescence, 6 h; in the data active means activation mostly above about 9.7%, no sharp cut-off
PrPC TRFRET: inhibitors of human cell surface prion protein PrPC, primary screen, cell-based, TR-FRET; Major prion protein (Homo sapiens), P04156; TR-FRET read-out; AID 720596, 2013; inhibition, % at 13.8 µM; 0.43% of 370,000 active; in the data active means inhibition above about 24%; further: 0% = median of the test wells and 100% = reference compound wells
CCHF vOTU inh: CCHFV vOTU protease inhibitors, primary screen, biochemical, Pep-AMC substrate, fluorescence. Crimean-Congo hemorrhagic fever virus L polyprotein viral ovarian tumor (vOTU) protease …. inhibition, % at 11.5 µM. 0.55% of 370,000 active; in the data active means inhibition above about 30%; further: 0% = vehicle wells with enzyme and 100% = no enzyme wells
Active calls of the source: *.

How did CC(=O)Nc1ccc(S(=O)(=O)NCC2(c3cccs3)CCCC2)cc1 do in these assays?
SSB-PriA inh: 0.0

How did CN(C)S(=O)(=O)c1ccc(C(=O)N2CCN(c3ccc(-n4cncn4)nn3)CC2)cc1 do in these assays?
SSB-PriA inh: -17.0

How did COc1ccc(CN2CCNCC2)cc1 do in these assays?
DUSP3 inh: 59.7*; TcdB inh: -0.3; SSB-PriA inh: -0.9; BH1578 lux ind: -0.3; PrPC TRFRET: 1.1; CCHF vOTU inh: -7.3

What do the screens show for `COc1ccc(CCNC(=O)c2nnn(Cc3ccc(Br)cc3)c2N)cc1OC`?
SSB-PriA inh: -1.0

What do the screens show for `Nc1cccc(CCc2ccncc2)c1`?
DUSP3 inh: 58.2*; TcdB inh: -3.2; SSB-PriA inh: 3.0; BH1578 lux ind: -0.6; PrPC TRFRET: 6.9; CCHF vOTU inh: 5.0

How did O=S(=O)(NCCN1CCN(c2ccccc2F)CC1)c1ccc(F)cc1 do in these assays?
SSB-PriA inh: 0.0

What do the screens show for `CC(=O)N1CCc2c(sc(NC(=O)c3ccc([N+](=O)[O-])o3)c2C(N)=O)C1`?
TcdB inh: 0.2; BH1578 lux ind: -0.7; PrPC TRFRET: -40.5; CCHF vOTU inh: 47.5*

How did CC1N(C)c2cccc3cccc(c23)N1C do in these assays?
DUSP3 inh: -0.1; SSB-PriA inh: 45.1*; BH1578 lux ind: -1.6; PrPC TRFRET: -6.4; CCHF vOTU inh: -122.5

Results for Cc1ccc(CNC(=O)c2ccc(N3CCc4ccccc43)c([N+](=O)[O-])c2)cc1 ?
DUSP3 inh: 23.7; TcdB inh: 0.7; SSB-PriA inh: 66.2*; BH1578 lux ind: -0.3; PrPC TRFRET: -13.1; CCHF vOTU inh: 9.6

Results for CN(C(=O)CSC1=NCCS1)c1ccccc1 ?
DUSP3 inh: 51.6*; SSB-PriA inh: -9.2; BH1578 lux ind: 0.6; PrPC TRFRET: 10.0; CCHF vOTU inh: -9.5

Results for Cc1ccc(NC(=O)[C@H]2CCCN(c3cc(C4CC4)ncn3)C2)cc1F ?
SSB-PriA inh: -4.0

What do the screens show for `CCCCNC(=O)C[C@H]1C[C@@]2(C(=O)OC)C(=C[C@H](C(C)(C)C)O[C@@H]2C)N(Cc2ccc(Cl)cc2Cl)C1=O`?
PrPC TRFRET: -2.4; CCHF vOTU inh: 26.2

How did CC1(C)Cc2cccc(OCCCS(=O)(=O)NCc3ccc(F)cc3)c2O1 do in these assays?
SSB-PriA inh: -8.0

What do the screens show for `COc1ccccc1/C=C/CN1CCC(Oc2ccc(C(=O)N3CCCC3)cc2)CC1`?
DUSP3 inh: 52.8*; TcdB inh: -0.3; SSB-PriA inh: 12.9; BH1578 lux ind: -0.1; PrPC TRFRET: -4.0; CCHF vOTU inh: 9.4

What do the screens show for `O=[N+]([O-])c1ccc(C2CCCCC2=NOCc2ccccc2F)c([N+](=O)[O-])c1` (stereo not drawn)?
SSB-PriA inh: 50.3*

How did CCCN1CCC2(CC1)NC(=O)N(CC(=O)Nc1ccc(C(=O)OC)cc1)C2=O do in these assays?
SSB-PriA inh: 10.0

What do the screens show for `Nc1nc(CN2CCOCC2)cs1`?
DUSP3 inh: 24.3; SSB-PriA inh: -20.0; BH1578 lux ind: inactive; PrPC TRFRET: -11.3; CCHF vOTU inh: -2.6

Results for CCOC(=O)N1CCN(Cc2c(F)cccc2Cl)CC1 ?
DUSP3 inh: 50.8*; SSB-PriA inh: -16.5; BH1578 lux ind: -0.4; PrPC TRFRET: -4.6; CCHF vOTU inh: -4.8

What do the screens show for `COc1ccc(CC(=O)C2C(=O)N(C)c3ccccc32)cc1OC` (stereo not drawn)?
TcdB inh: 10.6*; SSB-PriA inh: -8.7; BH1578 lux ind: -1.1; PrPC TRFRET: -8.4; CCHF vOTU inh: 8.5

What do the screens show for `CSc1cccc(CN2CCC(CCC(=O)NC3CC3)CC2)c1`?
DUSP3 inh: 51.3*; TcdB inh: 1.3; SSB-PriA inh: -11.8; BH1578 lux ind: -0.7; PrPC TRFRET: -7.8; CCHF vOTU inh: -7.6

Results for CNC(C(=O)c1ccccc1)C(OC)c1cccc([N+](=O)[O-])c1 (stereo not drawn) ?
DUSP3 inh: 9.1; TcdB inh: 20.9*; SSB-PriA inh: -1.3; BH1578 lux ind: -0.4; PrPC TRFRET: 4.6; CCHF vOTU inh: 8.1

Results for COc1ccc(S(=O)(=O)N2CCCC2CNC(=O)C(=O)NCCC2=CCCCC2)cc1 (stereo not drawn) ?
SSB-PriA inh: -2.0

Results for O=C(CN1NC2=CCSCC2=CC1=O)Nc1nc(-c2ccccn2)cs1 ?
SSB-PriA inh: -3.7

Results for CCOc1ccc(CN2CCNC(=O)C2CC(=O)NCCc2ccccn2)cc1 (stereo not drawn) ?
DUSP3 inh: 6.7; TcdB inh: 0.3; SSB-PriA inh: -3.9; BH1578 lux ind: -0.6; PrPC TRFRET: -5.2; CCHF vOTU inh: -0.1

What do the screens show for `Cc1c(CNS(=O)(=O)c2ccccc2F)sc2nc(-c3ccc(F)cc3)cn12`?
SSB-PriA inh: 36.0*
